Laboratory results as given in PubChem BioAssay AID1347404 (Pan Lab, Icahn School of Medicine at Mount Sinai, 2020).
Among all 140,000 compounds or so, about 860 (0.61%) were called active. What follows is part of a selection rich in actives, with near analogues and random picks from the rest. A number with no mark means an inactive call. Rule as the data show it: active = inhibition above about 25%; inactive = the rest.

target: E3 ubiquitin-protein ligase RBX1 (Homo sapiens) + Cullin-1 (Homo sapiens) (UniProt P62877+Q13616); test: blocks human RBX1-Cullin-1 di-ubiquitin formation (AID 1347404); conditions: in vitro K48 di-Ub FRET, acceptor:donor ratio, 45 min; at 10 µM; stronger effect = higher value
Sequence (P62877 whole entry, looked up): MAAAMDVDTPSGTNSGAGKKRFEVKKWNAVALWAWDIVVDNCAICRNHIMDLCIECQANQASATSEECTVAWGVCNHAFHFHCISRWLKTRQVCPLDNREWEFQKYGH
Sequence (Q13616 whole entry, looked up): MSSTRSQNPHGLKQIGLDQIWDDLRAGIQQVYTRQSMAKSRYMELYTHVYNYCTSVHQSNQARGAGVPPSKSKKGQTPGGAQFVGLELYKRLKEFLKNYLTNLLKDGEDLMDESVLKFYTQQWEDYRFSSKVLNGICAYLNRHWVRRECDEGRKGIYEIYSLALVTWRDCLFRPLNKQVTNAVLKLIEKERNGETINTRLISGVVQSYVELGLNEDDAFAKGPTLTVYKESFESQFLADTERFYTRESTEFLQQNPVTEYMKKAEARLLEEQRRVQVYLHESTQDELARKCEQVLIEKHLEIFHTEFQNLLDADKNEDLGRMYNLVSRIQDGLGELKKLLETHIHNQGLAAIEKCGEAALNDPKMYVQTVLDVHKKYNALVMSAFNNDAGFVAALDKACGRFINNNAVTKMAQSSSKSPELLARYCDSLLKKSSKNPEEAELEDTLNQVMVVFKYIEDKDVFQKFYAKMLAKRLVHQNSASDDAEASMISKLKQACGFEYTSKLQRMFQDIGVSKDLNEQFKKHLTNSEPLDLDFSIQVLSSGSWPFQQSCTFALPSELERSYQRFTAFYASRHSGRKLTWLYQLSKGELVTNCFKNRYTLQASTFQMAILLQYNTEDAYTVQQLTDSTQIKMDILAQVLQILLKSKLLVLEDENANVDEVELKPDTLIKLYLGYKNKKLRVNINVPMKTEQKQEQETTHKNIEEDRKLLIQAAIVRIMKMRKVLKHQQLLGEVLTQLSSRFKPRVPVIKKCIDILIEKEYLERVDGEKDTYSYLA

| SMILES | inhibition |
| --- | --- |
| CCCC(=O)NC(=S)Nc1ccccc1Sc1ncnc2scc(-c3ccccc3)c12 | 3.87% |
| Cc1ccc(C2=NN3C(=N)/C(=C/c4ccco4)C(=O)N=C3S2)cc1 | 34.8% (active) |
| Nc1nnnn1/N=C/c1ccc([N+](=O)[O-])o1 | 5.46% |
| COCC(=O)N1CCCC(C(=O)c2cccc(C(F)(F)F)c2)C1 (stereo not given) | 11% |
| CC(C(=O)O)N1C(=O)/C(=C/c2ccc(N(C)C)cc2)SC1=S (stereo not given) | 52.9% (active) |
| Cc1ccc(-n2c(C)cc(/C=C3/C(=O)NC(=S)N(c4ccc(Br)cc4)C3=O)c2C)cc1 | -0.744% |
| O=C(OCc1ccccc1)c1cncc(Br)c1 | -7.74% |
| C=CCC(=O)N1CCC(C2CCN(Cc3cccnc3)CC2)C1 (stereo not given) | 0.333% |
| Oc1ccc2oc(SCCOCCOCCOCCSc3cc4cc(O)ccc4o3)cc2c1 | 0.44% |
| Cc1cc(C)cc(N2CC(C(=O)N3CCc4ccccc4C3)CC2=O)c1 (stereo not given) | 6.46% |
| Cc1noc(C)c1C(=O)Nc1ccc(C(F)(F)F)cc1 | 1.67% |
| Cc1noc(C)c1C(=O)CCCCCCCCCCCCCCC(=O)O | -8.93% |
| CNCC#CCOc1ccccc1C(C)(C)C | -2.15% |
| CCOC(=O)C1=C(C)N=c2s/c(=C\c3ccc(N(CC)CC)cc3O)c(=O)n2C1c1ccc(Br)cc1 (stereo not given) | 49.4% (active) |
| O=C(OCc1ccc(Br)cc1)c1ccccc1C(=O)c1ccccc1 | 3.15% |
| CCOC(=O)CNc1nc2ccccc2n2c(C)nnc12 | -3.19% |
| COc1cccc(OC/C=C/CN2CCN(C)CC2)c1 | -3.35% |
| CCOC(=O)C1(CCOC)CCN(Cc2ccc(C#CCCO)cc2)CC1 | -1.32% |
| COC(=O)C1=C(C)O[C@]23CCC[C@]12CC(=O)C3 | 2.4% |
| CN1CCC2(CC1)CC(=O)NC2=O | -1.86% |
| Cc1cc2nc(N3CCC(C(=O)NC45CC6CC(CC(C6)C4)C5)CC3)nc(C)c2cc1C | 17.1% |
| COC(=O)c1ccc2c(c1)C1C=CCC1C(c1cccc([N+](=O)[O-])c1)N2 (stereo not given) | 5.03% |
| CCCc1sc(-n2c(C)cc(/C=C3/C(=O)NC(=S)N(C)C3=O)c2C)c(C#N)c1C | 76.1% (active) |
| CC(C)(C)NS(=O)(=O)c1ccc(NC(=O)C2CCCO2)cc1 (stereo not given) | -1.62% |
| Cc1c(CN2CCc3[nH]nc(-c4cccc(F)c4)c3C2)cnn1C | 8.08% |
